# Measurements published in PubChem BioAssay (Tox21).
# Records with an inconclusive call do not appear. Unmarked numbers belong to inactive results. Active and inactive are the calls of the source. The call rests on the fitted dose curve; in most records, active means well fitted cell-killing curve with a large enough effect in the repeat runs; inconclusive means weak or mixed curves, or effect the other way; inactive means flat fitted curve, though single readings scatter.
# Experiment: cAMP Responsive Elements (CRE) small molecule agonists, cell-based qHTS assay: qHTS cell viability counter screen (AID 2060914); further: nearly all actives have a fitted effect of over 50% in size
# Conditions: CRE-bla HEK293T viability, CellTiter-Glo luminescence, 5 h; series mostly up to 92.4 µM; activity change, negative = cytotoxicity: at the top concentration
# In short: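 Cytotoxicity was measured as ATP luminescence (CellTiter-Glo, 30 min at room temperature) in the same wells as the CRE-bla FRET read-out. HEK293T CRE-bla cells had 3 h compound exposure at 37C/5% CO2.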
# On the % scale 0 is the no-effect control and ±100 the full control effect; potency means the concentration at half of the fitted maximal effect.
SMILES,"activity change, negative = cytotoxicity",Potency
Oc1c(Br)c(Br)c(Br)c(Br)c1Br,-3.01%,
Cc1ccccc1N,,inactive
CCCCOC(=O)CCC(=O)OCCCC,2.76%,
COC(=O)N(OC)c1ccccc1COc1ccn(-c2ccc(Cl)cc2)n1,,5.45 µM (active)
CCOP(=S)(NC(C)C)Oc1ccccc1C(=O)OC(C)C (stereo not drawn),-16.8%,
Oc1cc(Cl)c(Cl)c(Cl)c1Cl,-18.2%,
CCOP(=S)(OCC)SC(CCl)N1C(=O)c2ccccc2C1=O (stereo not drawn),-7.05%,
N#Cc1cc(Br)c(O)c(Br)c1,-9.16%,
O=S(=O)(O)OOS(=O)(=O)O,,inactive
CCC(C)(CC)c1cc(NC(=O)c2c(OC)cccc2OC)on1,,inactive
O=C(N[C@H](c1ccccc1)[C@@H]1CN2CCC1CC2)c1c(Cl)ccc(C(F)(F)F)c1Cl,12.8%,
Clc1ccccc1-c1nnc(-c2ccccc2Cl)nn1,,inactive
CCCCC(CC)COC(=O)Cl (stereo not drawn),,inactive
CC1(C)CCC(Cc2ccc(Cl)cc2)C1(O)Cn1cncn1 (stereo not drawn),-16.4%,
CCCCc1ccc(O)cc1,-9.01%,
Nc1ccc(-c2ccc(N)cc2)cc1,,inactive
COP(=S)(OC)Oc1cc(Cl)c(Br)cc1Cl,-11.7%,
FC(F)C(F)(F)OCC(Cn1cncn1)c1ccc(Cl)cc1Cl (stereo not drawn),-19%,
CNC(=O)Oc1cccc(C(C)C)c1,3.67%,
Nc1nc(N)c(N)c(N)n1,-0.697%,
Cc1ccc(-c2c(Cl)nc(C#N)n2S(=O)(=O)N(C)C)cc1,-7.66%,
Nc1c(Br)cc(Br)c2c1C(=O)c1ccccc1C2=O,-19.1% [at 18.9 µM],
CO/N=C(\C(=O)OC)c1ccccc1CO/N=C(\C)c1cccc(C(F)(F)F)c1,-20.1%,
